Records with an inconclusive call do not appear. Activity calls are given as the source filed them. Calls come from the whole dose curve; as a rule, active = well fitted cell-killing curve with a large enough effect; inconclusive = small, poorly fitted or top-dose-only effect, or effect the other way; inactive = flat fitted curve, though single readings scatter.
Experiments:
Assay in all cases: Primary qHTS to identify gynecologic anti-cancer compounds using libraries of approved drugs and bioactive compounds (AID 1345084); note: nearly all actives have a fitted effect of over 55% in size
CAOV3 = conditions: Gynecologic cancer cell panel viability, ATPlite luminescence, 48 h; series mostly up to 57.5 µM
How it was run: (§1)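 Cytotoxicity screen measuring ATP content by luciferase luminescence. Each compound is applied at five concentrations for 48 h at 37 C with 5% CO2.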

CASKI = conditions: Gynecologic cancer cell panel viability, ATPlite luminescence, 48 h; series mostly up to 57.5 µM
How it was run: as §1

Es-2 = conditions: Gynecologic cancer cell panel viability, ATPlite luminescence, 48 h; series mostly up to 57.5 µM
How it was run: as §1

HeLa = conditions: Gynecologic cancer cell panel viability, ATPlite luminescence, 48 h; series mostly up to 57.5 µM
How it was run: as §1

Hek293T = conditions: Gynecologic cancer cell panel viability, ATPlite luminescence, 48 h, control line for the selectivity index; series mostly up to 57.5 µM
How it was run: as §1

JEG-3 = conditions: Gynecologic cancer cell panel viability, ATPlite luminescence, 48 h; series mostly up to 57.5 µM
How it was run: as §1

OV90 = conditions: Gynecologic cancer cell panel viability, ATPlite luminescence, 48 h; series mostly up to 57.5 µM
How it was run: as §1

PA-1 = conditions: Gynecologic cancer cell panel viability, ATPlite luminescence, 48 h; series mostly up to 57.5 µM
How it was run: as §1

SKOV3 = conditions: Gynecologic cancer cell panel viability, ATPlite luminescence, 48 h; series mostly up to 57.5 µM
How it was run: as §1

Tov-21-G = conditions: Gynecologic cancer cell panel viability, ATPlite luminescence, 48 h; series mostly up to 57.5 µM
How it was run: as §1

Tov112D = conditions: Gynecologic cancer cell panel viability, ATPlite luminescence, 48 h; series mostly up to 57.5 µM
How it was run: as §1
% is set by controls: 0 for no effect and ±100 for the full control effect.

C/C=C(\C)C(=O)O[C@H]1[C@@H](O[C@]2(COC(=O)CC(C)C)O[C@H](COC(=O)C(C)C)[C@@H](OC(C)=O)[C@@H]2O)O[C@H](COC(C)=O)[C@@H](O)[C@@H]1O
inactive: Potency (CAOV3) | Potency (CASKI) | Potency (Es-2) | Potency (HeLa) | Potency (Hek293T) | Potency (JEG-3) | Potency (OV90) | Potency (PA-1) | Potency (SKOV3) | Potency (Tov-21-G) | Potency (Tov112D)

CC1CCC(=O)CC(O)C(O)CC(=O)O1 (stereo not given)
inactive: Potency (CAOV3) | Potency (CASKI) | Potency (Es-2) | Potency (HeLa) | Potency (Hek293T) | Potency (JEG-3) | Potency (OV90) | Potency (PA-1) | Potency (SKOV3) | Potency (Tov-21-G) | Potency (Tov112D)

O=C(/C=C/c1ccc(O)c(O)c1)OCc1ccccc1O[C@@H]1O[C@H](CO)[C@@H](O)[C@H](O)[C@H]1O
inactive: Potency (CAOV3) | Potency (CASKI) | Potency (Es-2) | Potency (HeLa) | Potency (Hek293T) | Potency (JEG-3) | Potency (OV90) | Potency (PA-1) | Potency (SKOV3) | Potency (Tov-21-G) | Potency (Tov112D)

NC(=O)c1ccc(OCC2NC(=O)C3CCCN3C2=O)cc1 (stereo not given)
inactive: Potency (CAOV3) | Potency (CASKI) | Potency (Es-2) | Potency (HeLa) | Potency (Hek293T) | Potency (JEG-3) | Potency (OV90) | Potency (PA-1) | Potency (SKOV3) | Potency (Tov-21-G) | Potency (Tov112D)

CC1=CCC2C(C)(CO)CCCC2(C)C1CC12OC1C(O)C(CO)=CC2O (stereo not given)
inactive: Potency (CAOV3) | Potency (CASKI) | Potency (Es-2) | Potency (HeLa) | Potency (Hek293T) | Potency (JEG-3) | Potency (OV90) | Potency (PA-1) | Potency (SKOV3) | Potency (Tov-21-G) | Potency (Tov112D)

C=C1[C@H]2CC[C@]3(O)[C@@](CC[C@@H]4[C@](C)(C(=O)O)CCC[C@]43C)(C2)[C@H]1OC(=O)/C(C)=C\C
inactive: Potency (CAOV3) | Potency (CASKI) | Potency (Es-2) | Potency (HeLa) | Potency (Hek293T) | Potency (JEG-3) | Potency (OV90) | Potency (PA-1) | Potency (SKOV3) | Potency (Tov-21-G) | Potency (Tov112D)

C#Cc1cnc2[nH]c(=O)n(C(CC)CC)c2n1
inactive: Potency (CAOV3) | Potency (CASKI) | Potency (Es-2) | Potency (HeLa) | Potency (Hek293T) | Potency (JEG-3) | Potency (OV90) | Potency (PA-1) | Potency (SKOV3) | Potency (Tov-21-G) | Potency (Tov112D)

CC(=O)O[C@H]1[C@H](C)[C@@H](O)[C@H]2[C@@H]1C=C(C(=O)O)[C@H]1C[C@@H]3[C@H]([C@H]21)[C@H]1C(=O)O[C@@H]2CC[C@@]3(C)O[C@]1(O)[C@@H]2C
inactive: Potency (CAOV3) | Potency (CASKI) | Potency (Es-2) | Potency (HeLa) | Potency (Hek293T) | Potency (JEG-3) | Potency (OV90) | Potency (PA-1) | Potency (SKOV3) | Potency (Tov-21-G) | Potency (Tov112D)

CC/C=C\C[C@H]1C(=O)C=C[C@@H]1CCCCCCCC(=O)O
inactive: Potency (CAOV3) | Potency (CASKI) | Potency (Es-2) | Potency (HeLa) | Potency (Hek293T) | Potency (JEG-3) | Potency (OV90) | Potency (PA-1) | Potency (SKOV3) | Potency (Tov-21-G) | Potency (Tov112D)

C[C@@H]1O[C@@H](O[C@@H]2[C@@H](O)[C@@H](O)[C@H](O[C@@H]3[C@@H](O)[C@@H](O[C@]4(CO)O[C@H](CO)[C@@H](O)[C@@H]4OC(=O)/C=C/c4ccc(O)cc4)O[C@H](CO)[C@H]3OC(=O)/C=C/c3ccc(O)cc3)O[C@H]2C)[C@H](O)[C@H](O)[C@H]1O
inactive: activity change, negative = cytotoxicity (CAOV3) 16.9% [at 11.6 µM] | activity change, negative = cytotoxicity (CASKI) -0.379% [at 11.6 µM] | activity change, negative = cytotoxicity (Es-2) 1.92% [at 11.6 µM] | activity change, negative = cytotoxicity (HeLa) 11% [at 11.6 µM] | activity change, negative = cytotoxicity (Hek293T) 1.13% [at 11.6 µM] | activity change, negative = cytotoxicity (JEG-3) -6.75% [at 11.6 µM] | activity change, negative = cytotoxicity (OV90) 7.74% [at 11.6 µM] | activity change, negative = cytotoxicity (PA-1) -5.64% [at 11.6 µM] | activity change, negative = cytotoxicity (SKOV3) -21.8% [at 11.6 µM] | activity change, negative = cytotoxicity (Tov-21-G) -2.88% [at 11.6 µM] | activity change, negative = cytotoxicity (Tov112D) -1.04% [at 11.6 µM]

C=CC1C(O[C@@H]2O[C@H](CO)[C@@H](O)[C@H](O)[C@H]2O)OC=C(C(=O)OC)C1CC(=O)O (stereo not given in full)
inactive: Potency (CAOV3) | Potency (CASKI) | Potency (Es-2) | Potency (HeLa) | Potency (Hek293T) | Potency (JEG-3) | Potency (OV90) | Potency (PA-1) | Potency (SKOV3) | Potency (Tov-21-G) | Potency (Tov112D)

CC(C)C1=CC2=CCC3[C@](C)(CCC[C@@]3(C)C(=O)O)C2CC1=O (stereo not given in full)
inactive: Potency (CAOV3) | Potency (CASKI) | Potency (Es-2) | Potency (HeLa) | Potency (Hek293T) | Potency (JEG-3) | Potency (OV90) | Potency (PA-1) | Potency (SKOV3) | Potency (Tov-21-G) | Potency (Tov112D)

O=C1NC(Cc2ccc(O)cc2)C(=O)N2CCCC12 (stereo not given)
inactive: Potency (CAOV3) | Potency (CASKI) | Potency (Es-2) | Potency (HeLa) | Potency (Hek293T) | Potency (JEG-3) | Potency (OV90) | Potency (PA-1) | Potency (SKOV3) | Potency (Tov-21-G) | Potency (Tov112D)

CC(C)CC(=O)OC[C@H]1O[C@@](COC(=O)CC(C)C)(O[C@H]2O[C@H](CO)[C@@H](O)[C@H](O)[C@H]2O)[C@@H](OC(=O)CC(C)C)[C@@H]1OC(=O)CC(C)C
inactive: Potency (CAOV3) | Potency (CASKI) | Potency (Es-2) | Potency (HeLa) | Potency (Hek293T) | Potency (JEG-3) | Potency (OV90) | Potency (PA-1) | Potency (SKOV3) | Potency (Tov-21-G) | Potency (Tov112D)

CC(=O)O[C@@H]1[C@H]2[C@@H](OC(=O)c3ccccc3)[C@@H](C)C[C@]2(O)[C@H](OC(C)=O)[C@@]2(C)[C@@H]3CC(C)(C)C(=O)[C@]3(OC(C)=O)C[C@@]12C
inactive: Potency (CAOV3) | Potency (CASKI) | Potency (Es-2) | Potency (HeLa) | Potency (Hek293T) | Potency (JEG-3) | Potency (OV90) | Potency (PA-1) | Potency (SKOV3) | Potency (Tov-21-G) | Potency (Tov112D)

Source: PubChem BioAssay (NCATS)
